Assay outcomes as filed in PubChem.
AF4-AF9 inh = inhibitors of AF4 peptide binding to AF9, primary screen, biochemical, AlphaScreen, biotin-AF4 peptide, FLAG-AF9, single point | Protein AF-9 (Homo sapiens), P42568 | inhibition, % at 10 µM | actives 0.47% (n = 350,000) | AID 651704, 2012;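 active = every replicate reaching a set inhibition limit, whatever the replicate mean, cut at about 25% in these data; inconclusive = mean inhibition reaches that limit but some replicates miss it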;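 also: 0% = plate neutral control median and 100% = total signal loss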
Target sequence (P42568 whole entry, looked up): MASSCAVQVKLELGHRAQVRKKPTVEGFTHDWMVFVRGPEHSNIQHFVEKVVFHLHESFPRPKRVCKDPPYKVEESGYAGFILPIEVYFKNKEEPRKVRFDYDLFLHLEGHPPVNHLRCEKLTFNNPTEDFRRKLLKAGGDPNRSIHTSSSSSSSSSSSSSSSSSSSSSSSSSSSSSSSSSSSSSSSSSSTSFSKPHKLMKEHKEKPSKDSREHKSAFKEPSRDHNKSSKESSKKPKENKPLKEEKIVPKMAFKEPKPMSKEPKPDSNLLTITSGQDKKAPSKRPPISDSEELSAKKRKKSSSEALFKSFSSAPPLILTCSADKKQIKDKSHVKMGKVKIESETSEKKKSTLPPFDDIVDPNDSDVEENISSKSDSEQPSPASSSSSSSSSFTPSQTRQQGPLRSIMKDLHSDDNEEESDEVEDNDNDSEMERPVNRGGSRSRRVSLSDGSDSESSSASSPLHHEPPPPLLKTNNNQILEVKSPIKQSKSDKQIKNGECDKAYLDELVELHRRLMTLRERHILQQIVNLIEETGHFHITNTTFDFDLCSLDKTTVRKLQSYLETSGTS
PGC1a acetyl inh = inhibitors of PGC1a acetylation signal, primary screen, cell-based, U2OS, AlphaScreen, inhibitor mode; AlphaScreen anti-acetyl-lysine; with virally co-expressed GCN5 acetyltransferase; inhibition, % at 15.6 µM; actives 0.17% (n = 350,000); AID 651687, 2012;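 active = every replicate shows inhibition of at least 40%; inconclusive = mean inhibition at least 40% but some replicate below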;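 also: 0% = neutral control wells and 100% = positive control wells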
NSD2 inh = NSD2 histone methyltransferase inhibitors, primary screen, biochemical, AlphaScreen, single concentration, set 2; NSD2 peptide methylation, 120 min; inhibition, % at 12.5 µM; actives 0.54% (n = 310,000); AID 743445, 2014; in the data active = inhibition above about 50%
Env fusion inh = inhibitors of HIV-1 Env-driven cell-cell fusion, primary screen, HeLa-JRFL effector, CEM21 target cells, luciferase; inhibition, % at 12.3 µM; actives 1.1% (n = 360,000);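 active = mean replicate inhibition score of at least 50 and every replicate individually at or above 50; inconclusive = only one of the two criteria met; inactive = mean below 50 and not all replicates reaching 50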;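 also: 0% = plate neutral controls and 100% = maraviroc near 300 nM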
INS-1E GSIS act = GLuc luminescence reporter in INS-1E cells, primary screen for activators of glucose-dependent secretion of insulin; INS-1E GLuc reporter insulin secretion, 2-3 h; activation, % at 16.6 µM; actives 0.61% (n = 370,000); AID 743287, 2014;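 active = lowest replicate activation of at least 40%, so every replicate reaches that level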;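 also: 0% = median of neutral control wells and 100% = median of IBMX positive control wells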
Alpha artifact = AlphaScreen signal interference with preloaded methylated product, dose response, artefact control for NSD2 inhibitor project, biochemical, cherry-picked samples; shares compounds with NSD2 inh; actives 9.4% (n = 1,500); AC35, µM (series often up to 10 µM), for the others: top-dose activity change, negative = signal loss; AlphaScreen artifact counterscreen, preloaded methylated H4 peptide; call rule not given here
Active calls of the source: *; i = inactive; ? = inconclusive; . = no result given; [ ] = remark or other dose. This is a sample that favours compounds with a hit; in the whole collection about 2.1% have one here.

SMILES	AF4-AF9 inh	PGC1a acetyl inh	NSD2 inh	Env fusion inh	INS-1E GSIS act	Alpha artifact
Cn1cc(CCC(=O)N2CCCC(C(=O)c3cccc4ccccc34)C2)cn1 (centres undefined)	-1	-9	4	9	20	.
C[C@H]1CN([C@@H](C)CO)C(=O)Cc2cc(NC(=O)CCN3CCOCC3)ccc2O[C@@H]1CN(C)S(=O)(=O)c1ccccc1	2	-6	.	.	17	.
O=C(Cc1ccccc1Cl)NC1(O)C(=O)c2ccccc2C1=O	-3	17	94*	6	.	4%
COc1ccccc1-c1noc(CCCC(=O)NC2CCCC2)n1	-1	.	-3	6	18	.
CC(C)(C)c1cc(C(=O)N/N=C/c2ccncc2)n[nH]1	-4	.	55*	.	9	1%
COc1cc(NCCCCC(C)N)c2nccc(C)c2c1 (centres undefined)	7	.	129*	4	.	-11%
Cc1cccc(N2NC(=O)/C(=C/c3ccc(-c4ccc(Cl)c(C(=O)O)c4)o3)C2=O)c1	-2	-4	76*	-17	-1	-8%
C[C@@H]1CN([C@H](C)CO)S(=O)(=O)c2ccc(C3=CCCC3)cc2O[C@H]1CN(C)Cc1ccccc1	4	-13	.	33[16.7 µM]	-8	.
Cc1ccc(S(=O)(=O)/N=C2\C=C(Nc3cccc(C(=O)O)c3)C(=O)c3ccccc32)cc1	8	-1	172*	-28	-14	-16%
CCS(=O)(=O)N[C@@H]1C=C[C@H](CC(=O)N2CCCCC2)O[C@H]1CO	-2	-6	.	-75[16.7 µM]	6	.
Nc1ccc(N(CCO)CCO)cc1	-3	.	117*	-2	-2	-4%
CCOc1cc(/C=C2\SC(=NC)N(C)C2=O)c(Br)cc1OC(C)=O	3	8	-1	14	-1	.
CC[n+]1c(/C=C/Nc2ccccc2)oc2ccccc21	.	10	81*	2	.	-4%
O=C1C(Cl)=C(N2CCOCC2)C(=O)N1c1ccc(Br)cc1	1	14	0	2	-15	.
Nc1ccc2nn(-c3cc([N+](=O)[O-])ccc3O)nc2c1	-2	.	79*	-29	4	-1%
COc1ccc2c(c1)Cc1sc(NC(C)=O)nc1-2	.	.	95*	-201	.	-5%
O=C(NCCCN1CCOCC1)C(=O)NCCc1ccccc1	-4	.	1	20	.	.
COc1ccc(C(=O)Nc2ccc(OC)c(OC)c2)cc1	.	-10	1	-93	8	.
COc1ccc2c(c1)Cc1sc(NC(=O)c3cccnc3)nc1-2	-1	-3	52*	-33	7	0%
O=C(O)Cc1sc(NC2CCCCC2)nc1-c1ccc(Cl)cc1	3	.	99*	-6	4	-4%
CCOC(=O)C1CCN(C(=O)CCc2c(C)nc3c(-c4ccc(F)cc4)c(C)nn3c2C)CC1	1	-7	.	6	-1	.
C(=C\c1nc(N2CCCC2)c2ccccc2n1)/c1ccccc1	.	.	-1	-62	-38	.
COc1ccc(OCCSc2nnc(CCNC(=O)c3ccc(Cl)c(Cl)c3)n2C)cc1	5	.	59*	.	-1	1%
CCN1CCN(CCNC(=O)c2ccc(/C=C3\Sc4ccccc4N(Cc4ccccc4F)C3=O)cc2)CC1	21	-20	2	6	135	.
CC1Cc2ccccc2N1C(=O)COc1cccc(-n2cnnn2)c1 (centres undefined)	.	1	130*	i	.	-2%
SMILES	AF4-AF9 inh	PGC1a acetyl inh	NSD2 inh	Env fusion inh	INS-1E GSIS act	Alpha artifact
COc1ccc(S(=O)(=O)N(C)C[C@H]2Oc3ccc(NS(=O)(=O)c4ccc(C)cc4)cc3C(=O)N([C@@H](C)CO)C[C@@H]2C)cc1	0	11	.	.	-15	.
CN(C)c1cc(N/N=C/c2ccc(Cl)cc2)nc(N(C)C)n1	15	.	100*	-1	-12	-4%
O=C(O)COc1ccc2c(c1)O/C(=C\c1ccco1)C2=O	0	-10	66*	-6	3	-2%
O=C(C[C@@H]1CC[C@@H]2[C@H](COC[C@H](O)CN2S(=O)(=O)c2cccc(Cl)c2)O1)NC1CCCC1	8	3	.	.	-1	.
COc1ccc(Br)cc1CNC(=O)C1CCCN(S(=O)(=O)N2CC(C)CC(C)C2)C1 (centres undefined)	-6	-15	-1	13	-26	.
Cn1ncc(Br)c1C(=O)N1CCc2ccccc21	8	0	-2	.	.	.
Cc1cc(C=O)c(C)n1-c1ccc(Cl)c(C(=O)O)c1	-9	1	167*	-2	-4	-8%
C[C@H]1CN([C@@H](C)CO)C(=O)c2cc(N(C)C)ccc2O[C@@H]1CN(C)Cc1ccc(C(=O)O)cc1	-1	3	.	1[16.7 µM]	17	.
CCc1cc(OCCN2C(=O)NC(C)(C)C2=O)ccc1Cl	.	-7	72*	27	.	-3%
CCOC(=O)C1(C)CCCN1C(=O)c1cccc(F)c1 (centres undefined)	-6	-4	59*	-8	1	1%
NC(=O)C1CCN(C2=C(NS(=O)(=O)c3ccccc3)C(=O)c3ccccc3C2=O)CC1	13	3	17	-4	-12	.
COc1ccc(C(=O)OCC(=O)Nc2c(C)n(C)n(-c3ccccc3)c2=O)cc1	2	-4	51*	.	1	-2%
CCOC(=O)[C@]12CCCC=C1N(Cc1cccc3ccccc13)C(=O)[C@H](CC(=O)NCc1cccc3ccccc13)C2	3	.	.	-8	.	.
CN1CCN(c2ccccc2NC(=O)c2ccc(N3CCOCC3)c([N+](=O)[O-])c2)CC1	10	-7	13	4	25	.
CN(C)C(=O)C[C@H]1C[C@@H]2c3cc(NS(=O)(=O)c4ccc(F)cc4)ccc3O[C@@H]2[C@H](CO)O1	.	10	.	13[16.7 µM]	-1	.
COC(=O)[C@]1(C)N[C@H](c2ccc(SC3CCCCC3)cc2)[C@@H]2C(=O)N(C)C(=O)[C@@H]21	-2	2	.	-24	-8	.
CC(=O)Nc1ccc(NC(=S)NC(=O)c2oc3ccccc3c2C)cc1	.	-8	-1	3	10	.
COc1ccc(C(=O)Cc2nnc(C)s2)cc1	.	.	69*	.	-5	2%
Cn1c(NNC(=O)c2c(F)cccc2F)cc(=O)n(C)c1=O	0	.	62*	-8	-3	-4%
COc1ccc(CC(=O)NC2CCCCCC2)c(OC)c1	-3	.	77*	-14	11	0%
Cc1c(Cc2ccccc2)c(=O)oc2c(O)c(O)ccc12	-5	-4	61*	-58	26	-12%
COc1ccc(C(=O)Nc2c3c(nn2-c2ccc(Cl)cc2)CS(=O)(=O)C3)cc1	1	-8	69*	7	-5	-1%
CC(OC(=O)c1cc(=O)[nH]c2ccccc12)C(=O)Nc1ccc(Cl)cn1 (centres undefined)	2	-3	0	.	-14	.
Cc1sc2ncnc(N3CCC(C(=O)N(C)CC(=O)Nc4ccccc4Cl)CC3)c2c1C	20	.	-1	24	-18	.
CCc1nnc(NC(=O)c2ccc3ccccc3n2)s1	-2	-14	78*	-75	4	-1%
S=C(Nc1ccc(Br)cc1)N1CCN(c2ccccn2)CC1	-7	-10	-2	9	-5	.
COc1ccccc1CN1C[C@@H]2C[C@@H](c3cccc(O)c3)N3CCC[C@@]23C1=O	1	.	0	-6	.	.
